# According to PubChem BioAssay (NCI):
# About 83,000 compounds went through this panel and 20% of them were active in at least one assay; those are over-represented in the sample as a whole.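 Single-concentration screen, 48 h exposure, 96-well plates. Endpoint: percent growth. Below 10 = active.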 Values without a mark were called inactive. The source made the active and inactive calls.
# System: MDA-MB-468 breast
# Assay: NCI-60 one-dose screen, 48 h (100 = growth as untreated, 0 = no growth, -100 = all killed)
# Settings: 10 µM unless noted
row,Structure (SMILES),growth
1,CCOC(=O)n1cc(-c2nonc2-c2cn(C)c3ccccc23)c2ccccc21,13.1%
2,COc1ccc(-n2cc(-c3ccccc3)c3c(SCC(=O)N/N=C/c4ccc([N+](=O)[O-])cc4)ncnc32)cc1,98%
3,COc1ccc(-c2nc3sc(-c4ccc(OC)cc4)c(-c4ccc(OC)cc4)n3c2/C=C/c2ccc(C(C)C)cc2)cc1,98.9%
4,COc1cc(C2=NN(C(C)=O)C(c3cc(OC)c(OC)c(OC)c3)C2)ccc1O (stereo not given),15.9%
5,COc1ccc(C(=S)N2CCN(c3cccc(C)c3)CC2)cc1OC,66.3%
6,CS(CCCCN=C=S)=NC(=O)c1c(F)c(F)c(F)c(F)c1F (stereo not given),30.1%
7,COc1ccc2c(ccc[n+]2C)c1,81.5%
8,CCC(c1ccc(OC)cc1)C(CC)c1ccc(O)c(CN2CCCC2)c1 (stereo not given),-45% (active)
9,NC(=N\N=C/c1cccc([N+](=O)[O-])c1)/C(N)=N\N=C/c1cccc([N+](=O)[O-])c1,64.9%
10,CCOc1cc(CNc2ccc(N3CCOCC3)c(C(=O)O)c2)ccc1OC,94.7%
11,NS(=O)(=O)c1nnc(/N=C/c2c(O)[nH]c3ccccc23)s1,109%
12,Cc1nc(Nc2ccc(F)c(Cl)c2)sc1C(=O)O,-1.67% (active)
13,CCOC(=O)/C(=C/c1c(-c2ccccc2)[nH]c2ccccc12)C(=O)c1ccc(Cl)cc1,19.8%
14,CCCCOc1nc2ccc(OC)cc2cc1-c1cc(-c2ccc(Cl)cc2)nc(-c2ccc(Cl)cc2)c1,95.2%
15,Cc1cnc(C(=O)NNc2nc3sc4c(c3c(=O)[nH]2)C(C)CCC4)cn1 (stereo not given),-10.4% (active)
16,O=c1c2cccc(F)c2sc2c(N3CCNCC3)nc3ccccc3c12,37.2%
17,O=C(O)c1ccc2c(c1)nc(Nc1cccc(Cl)c1)c1ccncc12,-36.1% (active)
18,CC(=O)Nc1ccc(S(=O)(=O)n2ccc(-c3ccc4c(c3)CCC(C)(C)O4)n2)cc1,24.9%
19,O=C(N/N=C/c1cc(Cl)ccc1O)C(=O)N/N=C/c1cc(Cl)ccc1O,61.3%
20,NC1=CSC2=N/C(=C\c3ccc(Cl)cc3)C(=O)N12,64.5%

row,Structure (SMILES),growth
1,COc1ccc(/C=N/C2=C(C#N)C(c3ccccc3)c3ccc4ccccc4c3O2)cc1 (stereo not given),17.9%
2,CCN(CC)c1ccc(/C=C/c2ccc3cc(C)ccc3[n+]2CC)cc1,-24% (active)
3,COC(=O)/C=C1/SC(=NCc2ccccc2)N(CCc2c[nH]c3ccccc23)C1=O,81.1%
4,CCOC(=O)c1sc(N)nc1-c1ccccc1,97.4%
5,Cc1ccc(C2=NN(c3ccc(S(C)(=O)=O)cc3)C(=O)CC2)cc1,23.9%
6,COC1C(OC(N)=O)C(O)C(Oc2ccc3c(O)c(NC(=O)c4ccc(O)c(CC=C(C)C)c4)c(=O)oc3c2C)OC1(C)C (stereo not given),89%
7,C[C@@H](Oc1cc(-c2cnn(C3CC4(CCNCC4)C3)c2)cnc1N)c1c(F)ccc(Cl)c1Cl,-53.3% (active)
8,O=C1C2CC3C(CC2C(=O)[N]1[Sn]([c]1ccccc1)([c]1ccccc1)[c]1ccccc1)C1(Cl)C(Cl)=C(Cl)C3(Cl)C1(Cl)Cl (stereo not given),-83.1% (active)
9,Cc1ccc(NC(=O)N[C@@H](Cc2cc(F)cc(F)c2)C(=O)N[C@@H]2C(=O)N3CCC[C@H]3C(=O)N3CCOC[C@H]3C(=O)N[C@@H](C)C(=O)N3C[C@H](C)C[C@H]3C(=O)O[C@H]2C)cc1,5.17% (active)
10,COc1cc(C(=O)/C=C/c2cc(-c3cc(OC)c(OC)c(OC)c3)n[nH]2)cc(OC)c1OC,-79% (active)
11,CC(C)C1=NOC(=O)C1=Cc1cn(-c2ccccc2)nc1-c1ccccc1,97.2%
12,CCN1CCN(CC(=O)N2c3cccc4cccc(c34)N(C(=O)CN3CCN(CC)CC3)C2c2cn(-c3ccccc3)nc2-c2cccc([N+](=O)[O-])c2)CC1,-47.8% (active)
13,CC(=O)c1cc(-c2ccccc2N)n(-c2ccc3c(c2)OCO3)c1C,30.5%
14,N=C(N)c1ccc(-c2ccc(-c3ccco3)o2)cc1,22.9%
15,CSCC[C@@H]1C(=O)N(C)[C@H](C(C)(C)C)N1C(=O)c1ccccc1,105%
16,CCOC(OCC)C(=O)c1ccccc1,102%
17,COc1cccc(/C=C2\COc3ccc(O)cc3C2=O)c1OC,43.9%
18,CN1CCN(CCOc2ccc(-c3cnc4c(-c5cccc(F)c5)cnn4c3)cc2)CC1,65.4%
19,O=C(CI)NC1Oc2ccccc2-c2oc(=O)c(-c3ccccc3)cc21 (stereo not given),-42.3% (active)
20,Cn1ccnc1C(=O)/C=C/c1ccc(CNC(=O)c2ccc(F)cc2)cc1,-29.1% (active)
